Columns and labels:
Assay in all cases: DAPPL (digital affinity profiling via proximity ligation, sequencing); 10 mM Tris-HCl pH 7.5, 50 mM NaCl, 1 mM DTT, 4% glycerol, room temperature, 30 min; GST-TFs on glutathione beads, 16-mer random dsDNA library, 0.1% formaldehyde crosslink after washing; high values mean tight binding
Conditions in all cases: protein: recombinant; tags: N-terminal GST; dsDNA, one strand shown
ERF = molecular target: T1, ERF (Homo sapiens, UniProt P50548 1-548)
T1 sequence: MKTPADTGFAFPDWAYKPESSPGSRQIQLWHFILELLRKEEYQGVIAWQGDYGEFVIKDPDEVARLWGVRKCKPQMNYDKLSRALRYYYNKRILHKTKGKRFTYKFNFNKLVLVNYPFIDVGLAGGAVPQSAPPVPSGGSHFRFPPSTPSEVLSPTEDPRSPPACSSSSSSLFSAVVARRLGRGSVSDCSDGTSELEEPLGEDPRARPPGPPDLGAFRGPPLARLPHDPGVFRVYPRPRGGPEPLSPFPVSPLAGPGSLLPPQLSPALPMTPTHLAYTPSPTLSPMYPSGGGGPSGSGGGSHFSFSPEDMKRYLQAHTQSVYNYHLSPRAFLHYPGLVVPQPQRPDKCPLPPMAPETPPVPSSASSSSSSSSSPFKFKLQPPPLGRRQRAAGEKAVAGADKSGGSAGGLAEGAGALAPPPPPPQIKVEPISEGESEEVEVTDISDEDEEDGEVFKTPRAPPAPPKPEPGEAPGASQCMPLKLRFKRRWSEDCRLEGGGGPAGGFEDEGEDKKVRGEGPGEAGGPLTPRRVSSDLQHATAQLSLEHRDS
Outline: (§1)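 Human transcription factors fused to GST were expressed in yeast, captured on glutathione beads, given DNA barcodes and pooled with a GST-only negative control. Pools were incubated with 200 nmole of a 16-mer random double-stranded DNA library in Tris/NaCl/DTT/glycerol buffer at room temperature for 30 min. They were then washed, crosslinked with 0.1% formaldehyde, proximity-ligated (BsaI/T4 ligase, 1 h, 37 °C), PCR-amplified and sequenced on an Illumina NextSeq500. Binding signal is each 6-mer's read frequency for a factor divided by its frequency for the GST control.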

ETV3L = molecular target: T2, ETV3L (Homo sapiens, UniProt Q6ZN32 1-361)
T2 sequence: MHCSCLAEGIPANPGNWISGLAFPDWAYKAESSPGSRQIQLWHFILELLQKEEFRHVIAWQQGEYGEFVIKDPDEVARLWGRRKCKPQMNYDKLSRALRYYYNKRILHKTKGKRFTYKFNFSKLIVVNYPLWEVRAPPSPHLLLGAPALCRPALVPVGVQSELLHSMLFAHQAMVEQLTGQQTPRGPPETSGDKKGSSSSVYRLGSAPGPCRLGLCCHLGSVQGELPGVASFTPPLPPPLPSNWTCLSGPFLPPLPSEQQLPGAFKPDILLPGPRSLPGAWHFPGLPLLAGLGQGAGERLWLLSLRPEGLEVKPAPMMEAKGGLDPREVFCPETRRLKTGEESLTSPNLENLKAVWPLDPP
Outline: as §1

ETS2 = molecular target: T3, ETS2 (Homo sapiens, UniProt P15036 1-469)
T3 sequence: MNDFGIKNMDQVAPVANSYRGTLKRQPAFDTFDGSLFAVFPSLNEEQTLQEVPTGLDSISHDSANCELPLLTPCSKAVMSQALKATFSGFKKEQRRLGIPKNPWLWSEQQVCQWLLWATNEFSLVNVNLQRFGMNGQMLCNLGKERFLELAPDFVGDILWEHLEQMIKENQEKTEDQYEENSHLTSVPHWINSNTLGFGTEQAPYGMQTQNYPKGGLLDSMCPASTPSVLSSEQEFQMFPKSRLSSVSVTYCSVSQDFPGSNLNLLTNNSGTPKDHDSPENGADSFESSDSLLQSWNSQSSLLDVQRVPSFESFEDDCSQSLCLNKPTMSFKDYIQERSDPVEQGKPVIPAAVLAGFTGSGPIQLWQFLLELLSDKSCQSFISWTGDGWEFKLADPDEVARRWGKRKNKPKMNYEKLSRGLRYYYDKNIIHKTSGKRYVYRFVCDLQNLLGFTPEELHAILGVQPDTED
Outline: as §1

SPDEF = molecular target: T4, SPDEF (Homo sapiens, UniProt O95238 1-335)
T4 sequence: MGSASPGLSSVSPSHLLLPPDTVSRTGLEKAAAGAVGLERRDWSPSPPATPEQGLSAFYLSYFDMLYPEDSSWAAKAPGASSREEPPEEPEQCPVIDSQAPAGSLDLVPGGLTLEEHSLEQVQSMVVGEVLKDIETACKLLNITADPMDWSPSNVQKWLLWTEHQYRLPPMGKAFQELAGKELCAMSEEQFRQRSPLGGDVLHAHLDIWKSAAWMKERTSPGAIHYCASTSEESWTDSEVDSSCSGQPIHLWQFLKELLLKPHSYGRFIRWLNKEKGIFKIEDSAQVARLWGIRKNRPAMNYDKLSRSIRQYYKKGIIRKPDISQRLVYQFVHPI
Outline: as §1

ETV7 = molecular target: T5, ETV7 (Homo sapiens, UniProt Q9Y603 1-341)
T5 sequence: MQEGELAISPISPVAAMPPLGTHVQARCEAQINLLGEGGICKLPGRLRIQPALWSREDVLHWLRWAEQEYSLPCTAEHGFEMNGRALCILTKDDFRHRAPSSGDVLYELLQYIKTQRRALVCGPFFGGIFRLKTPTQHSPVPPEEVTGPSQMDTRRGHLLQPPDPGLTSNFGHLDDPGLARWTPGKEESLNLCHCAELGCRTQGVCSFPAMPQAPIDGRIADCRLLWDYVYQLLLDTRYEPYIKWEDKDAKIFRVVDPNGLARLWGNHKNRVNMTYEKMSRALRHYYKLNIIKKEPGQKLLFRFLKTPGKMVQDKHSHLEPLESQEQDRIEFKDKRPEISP
Outline: as §1

ELF5 = molecular target: T6, ELF5 (Homo sapiens, UniProt Q9UKW6-2 1-255)
T6 sequence: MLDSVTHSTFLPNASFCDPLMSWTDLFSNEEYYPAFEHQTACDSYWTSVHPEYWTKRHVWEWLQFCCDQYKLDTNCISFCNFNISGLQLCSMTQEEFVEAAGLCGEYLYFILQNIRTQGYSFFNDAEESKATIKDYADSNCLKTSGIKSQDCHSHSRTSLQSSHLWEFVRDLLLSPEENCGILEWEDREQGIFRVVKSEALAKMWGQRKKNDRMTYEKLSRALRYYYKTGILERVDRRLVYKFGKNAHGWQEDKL
Outline: as §1

ETV3 = molecular target: T7, ETV3 (Homo sapiens, UniProt P41162-2 1-143)
T7 sequence: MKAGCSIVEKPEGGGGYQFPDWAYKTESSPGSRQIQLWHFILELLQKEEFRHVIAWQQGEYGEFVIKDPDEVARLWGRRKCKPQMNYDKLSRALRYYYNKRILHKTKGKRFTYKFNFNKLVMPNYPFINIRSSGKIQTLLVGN
Outline: as §1

ETV6 = ETV6 (Homo sapiens, UniProt P41212 1-452)
Chain of ETV6 (P41212 whole entry): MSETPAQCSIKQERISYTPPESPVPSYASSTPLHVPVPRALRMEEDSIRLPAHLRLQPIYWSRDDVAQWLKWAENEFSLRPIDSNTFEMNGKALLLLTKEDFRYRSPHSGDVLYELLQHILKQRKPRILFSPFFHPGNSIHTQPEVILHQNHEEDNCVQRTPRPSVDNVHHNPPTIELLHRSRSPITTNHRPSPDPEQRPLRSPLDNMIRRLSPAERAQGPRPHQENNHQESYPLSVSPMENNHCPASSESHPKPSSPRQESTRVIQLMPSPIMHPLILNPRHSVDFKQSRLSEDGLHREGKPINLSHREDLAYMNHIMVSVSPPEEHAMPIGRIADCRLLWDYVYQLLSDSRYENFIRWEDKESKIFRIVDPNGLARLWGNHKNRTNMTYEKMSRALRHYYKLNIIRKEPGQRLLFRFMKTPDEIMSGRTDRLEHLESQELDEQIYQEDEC
Outline: as §1

Sequence | binding signal (ERF) | binding signal (ETV3L) | binding signal (ETS2) | binding signal (SPDEF) | binding signal (ETV7) | binding signal (ELF5) | binding signal (ETV3) | binding signal (ETV6)
GCTCCC | 1.29 fold enrichment (6-mer frequency, TF over GST control) | 1.27 fold enrichment (6-mer frequency, TF over GST control) | 1.35 fold enrichment (6-mer frequency, TF over GST control) | 1.47 fold enrichment (6-mer frequency, TF over GST control) | 1.31 fold enrichment (6-mer frequency, TF over GST control) | 1.33 fold enrichment (6-mer frequency, TF over GST control) | 1.21 fold enrichment (6-mer frequency, TF over GST control) | 1.25 fold enrichment (6-mer frequency, TF over GST control)
ACGGAT | 1.11 fold enrichment (6-mer frequency, TF over GST control) | 1.23 fold enrichment (6-mer frequency, TF over GST control) | 1.3 fold enrichment (6-mer frequency, TF over GST control) | 1.94 fold enrichment (6-mer frequency, TF over GST control) | 1.13 fold enrichment (6-mer frequency, TF over GST control) | 1.34 fold enrichment (6-mer frequency, TF over GST control) | 1.3 fold enrichment (6-mer frequency, TF over GST control) | 1.22 fold enrichment (6-mer frequency, TF over GST control)
AACTTA | 1.29 fold enrichment (6-mer frequency, TF over GST control) | 1.14 fold enrichment (6-mer frequency, TF over GST control) | 1.22 fold enrichment (6-mer frequency, TF over GST control) | 1.16 fold enrichment (6-mer frequency, TF over GST control) | 1.14 fold enrichment (6-mer frequency, TF over GST control) | 1.25 fold enrichment (6-mer frequency, TF over GST control) | 1.14 fold enrichment (6-mer frequency, TF over GST control) | 1.32 fold enrichment (6-mer frequency, TF over GST control)
GACTCC | 1.32 fold enrichment (6-mer frequency, TF over GST control) | 1.27 fold enrichment (6-mer frequency, TF over GST control) | 1.29 fold enrichment (6-mer frequency, TF over GST control) | 1.41 fold enrichment (6-mer frequency, TF over GST control) | 1.23 fold enrichment (6-mer frequency, TF over GST control) | 1.16 fold enrichment (6-mer frequency, TF over GST control) | 1.35 fold enrichment (6-mer frequency, TF over GST control) | 1.18 fold enrichment (6-mer frequency, TF over GST control)
TCTCGG | 1.24 fold enrichment (6-mer frequency, TF over GST control) | 1.48 fold enrichment (6-mer frequency, TF over GST control) | 1.3 fold enrichment (6-mer frequency, TF over GST control) | 1.24 fold enrichment (6-mer frequency, TF over GST control) | 1.23 fold enrichment (6-mer frequency, TF over GST control) | 1.32 fold enrichment (6-mer frequency, TF over GST control) | 1.37 fold enrichment (6-mer frequency, TF over GST control) | 1.33 fold enrichment (6-mer frequency, TF over GST control)
AACATA | 1.32 fold enrichment (6-mer frequency, TF over GST control) | 1.24 fold enrichment (6-mer frequency, TF over GST control) | 1.23 fold enrichment (6-mer frequency, TF over GST control) | 1.19 fold enrichment (6-mer frequency, TF over GST control) | 1.31 fold enrichment (6-mer frequency, TF over GST control) | 1.3 fold enrichment (6-mer frequency, TF over GST control) | 1.27 fold enrichment (6-mer frequency, TF over GST control) | 1.27 fold enrichment (6-mer frequency, TF over GST control)
ATGGCA | 1.23 fold enrichment (6-mer frequency, TF over GST control) | 1.2 fold enrichment (6-mer frequency, TF over GST control) | 1.15 fold enrichment (6-mer frequency, TF over GST control) | 1.1 fold enrichment (6-mer frequency, TF over GST control) | 1.24 fold enrichment (6-mer frequency, TF over GST control) | 1.26 fold enrichment (6-mer frequency, TF over GST control) | 1.3 fold enrichment (6-mer frequency, TF over GST control) | 1.28 fold enrichment (6-mer frequency, TF over GST control)

— PMC7862700, “An all-to-all approach to the identification of sequence-specific readers for epigenetic DNA modifications on cytosine”
